Records with an inconclusive call do not appear. The source made the active and inactive calls. The calls were made as follows, unless noted: active = hit-call score of the fitted dose curve at least 0.9, where 1 is the maximum; inactive = score below 0.9.
How the values were obtained:
[1] = CCTE_Shafer_MEA_acute_network_burst_percentage: CCTE's Neural Acute Assay for Percentage of Network Bursts, Shafer Lab (AID 2284022);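 also: curves fitted for loss so actives lower network burst percentage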
How it was run: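 Cortical neurons from rat were grown over microelectrode arrays and used on day 13 or 15 in vitro. Wells with at least 10 active electrodes received test chemical at 0.03-40 uM. Activity during 40 min of exposure was compared with the preceding 40-min baseline.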

[2] = CCTE_Shafer_MEA_acute_cross_correlation_area: CCTE's Neural Acute Assay for Area of Cross Correlation, Shafer Lab (AID 2284024);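 also: area under pooled inter-electrode spike cross-correlation near zero lag as percent change from own baseline; curves fitted for loss of cross-correlation area so actives lower synchrony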
How it was run: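 Acute exposure of mature rat cortical networks (day 13 or 15 post-plating) to 0.03-40 uM compound. Spontaneous spiking on MEA, 40 min pre- and post-dose at 37 C.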

[3] = CCTE_Shafer_MEA_acute_cross_correlation_HWHM: CCTE's Neural Acute Assay for Cross Correlation at Half Width at Half Maximum, Shafer Lab (AID 2284026);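 also: percent change per well from pre-dose baseline in spike cross-correlogram half width; hits are a decrease in cross-correlogram half width relative to DMSO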
How it was run: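 Primary cortex (rat), MEA, DIV 13/15; compound 0.03-40 uM; 40 min pre + 40 min post at 37 C; spike threshold 8x rms; wells need ≥10 active electrodes; endpoint = % change in cross-correlogram HWHM vs baseline, DMSO negative control.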

[4] = CCTE_Shafer_MEA_acute_synchrony_index: CCTE's Neural Acute Assay for Synchrony, Shafer Lab (AID 2284027);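 also: fitted for loss of signal so actives lower synchrony relative to DMSO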
How it was run: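 Readout is percent change in the unitless network synchrony index (0 low, 1 high) between a 40-min baseline and a 40-min recording in compound. Cultures were primary rat cortical neurons on MEAs, treated at 0.03-40 uM on DIV 13 or 15.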

[5] = biological target: Estrogen receptor (Homo sapiens) (UniProt P03372); assay: CCTE_Deisenroth_AIME_384WELL_LUC_Active: CCTE's 384-well Estrogen Receptor Transactivation Assay with AIME metabolic competence (ERTA luciferase; metabolism positive), Deisenroth Lab (AID 2284030; active = hit-call score of the fitted dose curve at least 0.9, where 1 is the maximum)
How it was run: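 In this metabolism-positive format, a 2-hour exposure to alginate-immobilized rat S9 precedes a 24 hour luciferase transactivation readout in VM7Luc4E2 cells. Dosing spans 10 concentrations from 0.002 to 200 uM.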

[6] = CCTE_Deisenroth_AIME_384WELL_CTox_Inactive: Cytotoxicity Assessment (CTOX) in CCTE's 384-well Estrogen Receptor Transactivation Assay without AIME metabolic competence (metabolism negative), Deisenroth Lab (AID 2284039; active = hit-call score of the fitted dose curve at least 0.9, where 1 is the maximum;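 also: cell viability via live-cell protease substrate cleaved to fluorescent probe; cells exposed 24 h to medium preincubated 2 h with alginate-water beads without S9; loss of fluorescence signal means loss of viability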)
How it was run: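 VM7Luc4E2 cells, metabolism-negative arm: test chemicals (0.002–200 uM, 10 points) pre-incubated 2 h with alginate-water microspheres, then medium transferred to cells for 24 h. Viability read as protease-substrate cleavage to fluorescent probe; loss-of-signal, bidirectional fitting.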

[7] = biological target: Estrogen receptor (Homo sapiens) (UniProt P03372); assay: CCTE_Deisenroth_AIME_384WELL_LUC_Shift: CCTE's 384-well Estrogen Receptor Transactivation Assay with AIME metabolic competence data shift (ERTA luciferase; difference in metabolism positive and negative), Deisenroth Lab (AID 2284041);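 also: shift is response with S9 minus without S9 so positive means metabolism raised ER signal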
How it was run: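 Chemicals (0.002–200 uM, 10 points) pre-incubated 2 h with alginate-encapsulated induced male Sprague Dawley rat liver S9 or S9-free, then medium applied 24 h to VM7Luc4E2 cells; luciferase. Endpoint is per-concentration difference, S9-positive minus negative.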

[8] = CCTE_Shafer_MEA_dev_firing_rate_mean: CCTE's Neural Network Formation Assay for Mean Firing Rate, Shafer Lab (AID 2284031)
How it was run: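 Rat primary cortical neurons were seeded on multielectrode arrays and treated from plating through day 12, with redosing at each feed. Spontaneous spiking was recorded four times; mean firing rate AUC was fitted downward against DMSO.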

[9] = CCTE_Shafer_MEA_dev_per_burst_spike_percent: CCTE's Neural Network Formation Assay for Percent of Spikes in a Burst, Shafer Lab (AID 2284032)
How it was run: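 Rat primary cortical neurons on 16-electrode MEA wells, dosed from plating day 0 for 12 days with renewal on DIV 5 and 9; spikes-in-bursts percentage averaged over bursting electrodes, collapsed as AUC across days 5, 7, 9, 12; loss direction versus DMSO.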

[10] = CCTE_Shafer_MEA_dev_active_electrodes_number: CCTE's Neural Network Formation Assay for Number of Active Electrodes, Shafer Lab (AID 2284040; active = hit-call score of the fitted dose curve at least 0.9, where 1 is the maximum)
How it was run: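 Primary rat cortical neurons on 16-electrode MEA wells, exposed from day 0 through day 12 with compound renewed at DIV 5 and 9 feeds. Active electrodes (mean firing ≥5 spikes/min) counted at DIV 5, 7, 9, 12; trapezoidal AUC across days, loss-of-signal versus DMSO.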

[11] = CCTE_Shafer_MEA_dev_burst_rate: CCTE's Neural Network Formation Assay for Burst Rate, Shafer Lab (AID 2284042)
How it was run: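 Primary rat cortical neurons on PEI-coated 48-well MEA plates (laminin added with cells at plating) (16 electrodes/well), exposed from plating to day 12, dosing renewed at DIV 5 and 9. Burst rate averaged over active electrodes, recorded DIV 5, 7, 9, 12, summarized as AUC; loss versus DMSO.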

[12] = CCTE_Shafer_MEA_dev_bursting_electrodes_number: CCTE's Neural Network Formation Assay for Number of Bursting Electrodes, Shafer Lab (AID 2284043; active = hit-call score of the fitted dose curve at least 0.9, where 1 is the maximum;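 as to AC50: potency is for loss of bursting electrodes relative to DMSO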)
How it was run: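 Primary rat cortical neurons plated on 16-electrode MEA wells, exposed from day 0 with compound renewed at DIV 5 and 9. Electrodes bursting ≥1 burst per 2 min counted on days 5, 7, 9 and 12; trapezoidal AUC across days, fitted for loss versus DMSO.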

[13] = CCTE_Shafer_MEA_dev_per_burst_interspike_interval: CCTE's Neural Network Formation Assay for Burst Interspike Interval, Shafer Lab (AID 2284044);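 also: mean spike spacing inside bursts as AUC over recordings on days 5 7 9 12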
How it was run: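 Developmental network-formation MEA in primary rat cortical cultures with exposure spanning days 0–12. Within-burst ISI is averaged per well and integrated across recording days by area under the curve, with DMSO as negative control baseline.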

[14] = CCTE_Shafer_MEA_dev_burst_duration_mean: CCTE's Neural Network Formation Assay for Mean Burst Duration, Shafer Lab (AID 2284045)
How it was run: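 Primary rat cortical neurons on 48-well 16-electrode MEA plates, exposed from day 0 with renewal at DIV 5 and 9; spontaneous activity recorded on days 5, 7, 9, 12. Well-mean burst duration across bursting electrodes, collapsed as trapezoidal AUC; DMSO baseline.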

[15] = CCTE_Shafer_MEA_dev_interburst_interval_mean: CCTE's Neural Network Formation Assay for Mean Interburst Interval, Shafer Lab (AID 2284046);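 also: well-mean interburst interval of bursting electrodes as AUC over four recording days; curve fitted for decrease in interburst interval relative to DMSO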
How it was run: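 Recordings on days 5, 7, 9 and 12 give well-mean interburst interval across actively bursting electrodes, summarized as area under the curve. Cultures: rat cortical neurons, continuous exposure from day 0, compound renewed at feeds; decrease analyzed versus DMSO.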

[16] = biological target: Estrogen receptor (Homo sapiens) (UniProt P03372); assay: CCTE_Deisenroth_AIME_96WELL_LUC_Active: CCTE's 96-well Estrogen Receptor Transactivation Assay with AIME metabolic competence (ERTA luciferase; metabolism positive), Deisenroth Lab (AID 2284023; active = hit-call score of the fitted dose curve at least 0.9, where 1 is the maximum)
How it was run: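 Chemicals pre-incubated 2 h with alginate-immobilized phenobarbital/beta-naphthoflavone-induced male Sprague Dawley rat liver S9, then medium transferred to VM7Luc4E2 cells for 24 h luciferase read-out. 10-point series 0.002 - 200 uM; fitted relative to 17beta-estradiol.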

[17] = biological target: Estrogen receptor (Homo sapiens) (UniProt P03372); assay: CCTE_Deisenroth_AIME_96WELL_LUC_Inactive: CCTE's 96-well Estrogen Receptor Transactivation Assay without AIME metabolic competence (ERTA luciferase; metabolism negative), Deisenroth Lab (AID 2284025; active = hit-call score of the fitted dose curve at least 0.9, where 1 is the maximum)
How it was run: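 VM7Luc4E2 breast cells, luciferase read 24 h after dosing with medium pre-incubated 2 h on alginate-water lids (metabolism negative). 10-point series 0.002–200 uM, single technical replicate, n≥4; fit relative to 17beta-estradiol.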

[18] = CCTE_Deisenroth_AIME_96WELL_CTox_Active: Cytotoxicity Assessment (CTOX) in CCTE's 96-well Estrogen Receptor Transactivation Assay with AIME metabolic competence (metabolism positive), Deisenroth Lab (AID 2284028; active = hit-call score of the fitted dose curve at least 0.9, where 1 is the maximum)
How it was run: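 Chemicals (0.002–200 uM) were first incubated 2 h with alginate-immobilized phenobarbital/beta-naphthoflavone-induced male rat liver S9; conditioned medium then went onto VM7Luc4E2 cells for 24 h, with viability read by protease-substrate fluorescence, fitted bidirectionally.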

[19] = CCTE_Deisenroth_AIME_384WELL_CTox_Active: Cytotoxicity Assessment (CTOX) in CCTE's 384-well Estrogen Receptor Transactivation Assay with AIME metabolic competence (metabolism positive), Deisenroth Lab (AID 2284037; active = hit-call score of the fitted dose curve at least 0.9, where 1 is the maximum;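 also: activity means signal loss indicating cell death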)
How it was run: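 Chemicals pre-incubated 2 hours with alginate-immobilised phenobarbital/beta-naphthoflavone-induced male Sprague Dawley rat liver S9, then conditioned medium applied 24 hour to VM7Luc4E2 cells. Viability by fluorogenic protease substrate; 10-point series 0.002 - 200 uM.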

Measured: AC50

Chain of Estrogen receptor (Homo sapiens) (P03372 whole entry, looked up): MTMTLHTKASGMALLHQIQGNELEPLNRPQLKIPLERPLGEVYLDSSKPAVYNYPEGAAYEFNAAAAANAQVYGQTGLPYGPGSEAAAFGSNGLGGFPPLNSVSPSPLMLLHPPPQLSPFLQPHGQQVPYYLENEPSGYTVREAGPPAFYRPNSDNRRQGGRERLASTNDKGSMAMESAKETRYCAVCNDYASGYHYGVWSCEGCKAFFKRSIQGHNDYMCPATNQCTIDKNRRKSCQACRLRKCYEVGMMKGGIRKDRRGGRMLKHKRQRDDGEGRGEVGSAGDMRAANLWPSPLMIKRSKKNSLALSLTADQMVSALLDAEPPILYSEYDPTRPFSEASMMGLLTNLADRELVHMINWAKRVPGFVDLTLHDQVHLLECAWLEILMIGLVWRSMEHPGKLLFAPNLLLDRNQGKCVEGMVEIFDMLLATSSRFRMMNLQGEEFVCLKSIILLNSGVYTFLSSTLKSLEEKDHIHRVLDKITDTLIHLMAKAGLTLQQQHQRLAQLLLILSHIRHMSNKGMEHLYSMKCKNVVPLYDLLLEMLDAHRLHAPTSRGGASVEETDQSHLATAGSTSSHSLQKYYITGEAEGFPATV

CCCCCCCCCCCCCCCS(=O)(=O)Oc1ccccc1
inactive: [1] | [2] | [3] | [4] | [6] | [7]
active: [5] 19.5 µM

Cc1cc(CCN2CCN(c3nsc4ccccc34)CC2)cc2c1NC(=O)CC2(C)C
active: [3] 20 µM | [4] 33.4 µM
inactive: [1] | [2]

CCC(=C(c1ccc(O)cc1)c1ccc(OCCN(C)C)cc1)c1ccccc1
inactive: [1] | [2] | [3]
active: [4] 20.9 µM

CC[C@H](c1ccc(O)cc1)[C@@H](CC)c1ccc(O)cc1
inactive: [1] | [2] | [3] | [4]

CC(=O)NC1(c2cccc(F)c2)CCN(CC[C@@]2(c3ccc(Cl)c(Cl)c3)CN(c3ccccc3)C(=O)CO2)CC1
active: [1] 8.3 µM | [2] 1.03 µM | [3] 20 µM | [4] 9.53 µM

CCc1ccc(CCOc2ccc(CC3SC(=O)NC3=O)cc2)nc1 (stereo not drawn)
inactive: [1] | [2] | [3] | [4]

OCCC(F)(F)C(F)(F)C(F)(F)C(F)(F)C(F)(F)C(F)(F)C(F)(F)C(F)(F)F
active: [12] 26 µM
not listed: [6] | [16] | [17] | [18] | [19]
inactive: all other assays above

O=C(/C=C/c1ccc(O)cc1)CC(=O)/C=C/c1ccc(O)cc1
inactive: [18]
active: [16] 31.4 µM | [17] 43.2 µM

CN1CCC[C@H]1c1cccnc1
active: [2] 0.7 µM
not listed: [16] | [17] | [18]
inactive: all other assays above

CC(C)(C)c1cc(C(C)(C)C)c(O)c(C(C)(C)C)c1
active: [4] 0.167 µM
inactive: [1] | [2] | [3]

CCCCCCCCCCCCc1ccccc1S(=O)(=O)O
active: [4] 33.1 µM
inactive: [1] | [2] | [3]

— PubChem BioAssay (EPA / NIEHS)
